DAX1 inh-1: DAX1 (NR0B1) inhibition, primary screen; inhibition, % at 6.8 µM; HEK293T StAR-luciferase reporter, SF-1/DAX-1 repression relief; hit rate 1.1% among 370,000;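 active = inhibition above the mean over all tested compounds plus 3 SD, cut at about 3.6% in these data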;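 also: 0% = DAX-1 cells with DMSO and 100% = cells lacking DAX-1 with DMSO; higher inhibition means more luminescence from relief of DAX-1 repression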
hgDAF12 agonist: activates the H. glycines DAF-12 receptor ligand-binding domain | hit rate 1.8% among 370,000 | HEK293 GAL4-hgDAF12 UAS-luciferase reporter, agonist luminescence; normalized to butyrate control | activation, % at 6.8 µM | AID 687014;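 active = activation above a cutoff set at the mean of all screened compounds plus 3 SD, cut at about 10% in these data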;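 also: 0% = DMSO wells and 100% = sodium butyrate wells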
ssDAF-12 act: S. stercoralis DAF-12 activation, primary screen. HEK293 ssDAF-12/GRIP1 lit1-tk-luc reporter, luminescence; % of 3 µM dafachronic acid response. hit rate 1% among 370,000. AID 652126. activation, % at 6.8 µM;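 active = activation above the mean over all tested compounds plus 3 SD, cut at about 0.9% in these data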;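 also: 0% = DMSO-only wells and 100% = 3 µM delta7-dafachronic acid wells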
DAX1 inh-2: NR0B1 (DAX1) inhibition; P51843; HEK293 Gal4-DAX1 luciferase reporter, luminescence; inhibition, % at 6.75 µM; hit rate 0.99% among 340,000; AID 504766;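 active = inhibition above the mean over all tested compounds plus 3 SD, cut at about 4.2% in these data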;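 also: 0% = DAX1-transfected cells with DMSO and 100% = empty-vector control cells with DMSO; inhibition shows as a rise in luminescence from relieved DAX1 repression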
hcDAF12 agonist: activates DAF-12 receptor from parasite H. contortus; HEK293 hcDAF-12 lit1-tk-luc reporter, luminescence; 0% DMSO, 100% Δ7-dafachronic acid; activation, % at 6.8 µM; hit rate 1.4% among 370,000; AID 652067;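 active = activation above the mean of all tested compounds plus 3 SD, cut at about 5.5% in these data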;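 also: 100% = response to 3 µM Δ7-dafachronic acid high control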
hgDAF12 conf: hgDAF-12 agonism, confirmation assay; shares compounds with hgDAF12 agonist; HEK293 GAL4-hgDAF12 luciferase reporter, agonist mode; percent of butyrate response; activation, % at 6.8 µM; hit rate 80% among 3,300; AID 743050;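 active = mean activation over triplicate wells above the hit cutoff derived from the earlier primary screen, cut at about 11% in these data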;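 also: 0% = DMSO low control and 100% = 2 mM sodium butyrate high control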
LXRb DAF12 ctr: activates human LXR-beta, counter-screen for DAF-12 agonists. shares compounds with hgDAF12 agonist. 3,300 tested, under 10 active. activation, % at 6.8 µM. AID 743051. HEK293 Gal4-LXR luciferase reporter, 24 h;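 active = mean activation of the triplicate above a set limit carried over from the primary screen, none filed active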
Target sequence (P55055 whole entry, looked up, the tested form may be a part): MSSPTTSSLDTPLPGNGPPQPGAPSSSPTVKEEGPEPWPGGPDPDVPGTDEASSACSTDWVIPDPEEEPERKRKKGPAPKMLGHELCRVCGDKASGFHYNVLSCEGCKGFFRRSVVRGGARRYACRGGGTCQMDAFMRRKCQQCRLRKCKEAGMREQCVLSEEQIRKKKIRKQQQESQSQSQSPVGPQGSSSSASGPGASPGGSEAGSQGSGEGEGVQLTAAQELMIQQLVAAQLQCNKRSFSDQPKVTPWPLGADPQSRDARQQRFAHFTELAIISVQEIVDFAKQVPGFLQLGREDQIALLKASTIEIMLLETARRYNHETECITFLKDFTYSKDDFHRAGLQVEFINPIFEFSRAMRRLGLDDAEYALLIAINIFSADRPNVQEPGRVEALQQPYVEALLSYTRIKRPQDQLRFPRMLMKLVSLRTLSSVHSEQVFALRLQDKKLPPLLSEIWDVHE
Numbers without * were called inactive; nt = no result given. Most compounds without a hit are left out; they make up all but 4.1% or so of the library.

SMILES	DAX1 inh-1	hgDAF12 agonist	ssDAF-12 act	DAX1 inh-2	hcDAF12 agonist	hgDAF12 conf	LXRb DAF12 ctr
O=C(NC1=NCCS1)c1ccc(Br)s1	3.8*	14*	0	3	6.0*	13*	1
O=C(CSc1nnc(-c2cccnc2)n1-c1ccc(Cl)cc1)Nc1ccccc1-c1ccccc1	-1	-2	-1	nt	-2	nt	nt
Brc1ccc(/C=N/Nc2ccccn2)cc1	2	15*	1	1	2	11*	0
Cc1cc(C(=O)Nc2ccccn2)no1	1	8	0	1	3	nt	nt
C/C(=N\NC(=O)c1cccs1)c1ccncc1	1	15*	1	4	3	1	0
C/C(CC(=O)Nc1cccc(Cl)c1Cl)=N\NC(=O)c1ccccc1N	2	14*	0	4.2*	5	3	0
Cc1cc(OCC(=O)N(C)C2CCCCC2)ccc1Cl	3.6*	17*	1	0	4	10	1
O=c1oc2cc(O)ccc2c2ccccc12	0	0	-2	0	0	nt	nt
CN(C)/C=N/C(=S)Nc1ccc(Cl)cc1	1	14*	-1	2	1	11*	0
Cc1ccc(C(=O)NCCc2ccc(F)cc2)s1	3	17*	0	1	3	17*	1
CCCn1ncc2c(Nc3ccc(C)c(C)c3)ncnc21	1	13*	0	0	6.5*	7	1
Cc1ccc(C(=O)COc2ncnc3cc(Cl)ccc23)cc1	0	-2	-1	nt	0	nt	nt
Cc1nc(NC(=O)C2CC2)sc1C(=O)N1CCCCC1	1	-1	-1	0	-2	nt	nt
COC(=O)C1=C(C)N(Cc2ccc(C(F)(F)F)cc2)C(=NCC2CC2)NC1c1ccccc1C(F)(F)F (stereo not given)	0	5	-2	nt	0	nt	nt
Oc1ccc(-c2cn3ccccc3n2)cc1	2	13*	1	2	4	15*	1
Cc1ccc2c(c1)C(=NC1CCCCC1)c1cc3ccccc3nc1-2	4.2*	20*	2.4*	1	15*	18*	1
Cc1nc(NC2CCCC2)c2nnn(Cc3ccccc3)c2n1	0	1	-2	nt	-2	nt	nt
CN1/C(=C\C(=O)c2cccnc2)Sc2ccccc21	3	18*	-1	1	2	11*	1
CCCN1CCCCC(NC(=O)COCc2ccccc2)C1=O (stereo not given)	1	1	-1	nt	0	nt	nt
COc1cccc(CNC(=O)CCCN2C(=O)COc3ccc(C)cc32)c1OC	-1	-1	-2	nt	1	nt	nt
O=S(=O)(Nc1ccccn1)c1ccc(Cl)cc1	0	0	-2	0	-1	nt	nt
O=[N+]([O-])c1cccc(N=NNc2cccc([N+](=O)[O-])c2)c1	1	0	-1	0	-1	nt	nt
CC1(C)CC(=O)C(C=Nc2ccccc2)=C(O)C1	0	-1	-1	1	0	nt	nt
Cc1ccsc1/C=N/NC(=O)c1ccc2ccccc2c1	3	14*	0	1	2	11*	0
O=C(NCCSc1ccccc1)c1ccccc1F	2	13*	-1	3	5.8*	13*	1
SMILES	DAX1 inh-1	hgDAF12 agonist	ssDAF-12 act	DAX1 inh-2	hcDAF12 agonist	hgDAF12 conf	LXRb DAF12 ctr
CCOc1cc(/C=N/NC(=O)N/N=C/c2ccc(O)c(OCC)c2)ccc1O	-1	14*	1.1*	nt	5	16*	1
CSc1ccc(/C=N/NC(=O)c2cccc(O)c2)cc1	4.1*	15*	0	-1	4	18*	1
CCOc1cc(C2NN=C(c3ccc(C)cc3)S2)ccc1O (stereo not given)	2	14*	0	1	4	16*	1
CS(=O)(=O)c1ccc2nc(NC(=O)c3cccs3)sc2c1	4.0*	15*	1	-2	6.3*	16*	1
CCOC(=O)c1sc2nc(-c3cccnc3)ccc2c1N	3	22*	0	1	5	17*	1
Cc1ccc(C(=O)NN=Cc2ccc3c(c2)OCO3)cc1	1	15*	0	1	1	12*	0
CCOc1ccc(-n2c(COc3ccccc3)nnc2SCC(=O)Nc2ccc3c(c2)OCCO3)cc1	-1	-3	-1	nt	-3	nt	nt
CCOC(=O)N/N=C/c1cn(CCCOc2ccc(C)cc2)c2ccccc12	0	17*	-1	-2	-3	5	0
CCN(CC)c1ccc(C=Nn2c(C)nnc2C)cc1	-1	0	-2	nt	0	nt	nt
O=C(OCc1cccnc1)C1=Cc2ccccc2OC1	1	14*	-1	-1	-1	3	0
COCCCNCCCCOc1ccc(OCc2ccccc2)cc1	1	6	-1	0	3	nt	nt
Fc1ccc(C2=CC(c3cccs3)n3nnnc3N2)cc1 (stereo not given)	0	4	-1	3	3	nt	nt
COc1cccc(NC(=O)c2cnc[nH]2)c1	1	4	0	1	0	nt	nt
CCC(=O)Nc1cc2c(cc1Cl)-c1ccccc1C2	3	18*	0	1	5.8*	17*	0
C[C@H]1CN([C@@H](C)CO)C(=O)CCCn2cc(nn2)CO[C@@H]1CN(C)C(=O)c1ccccc1	1	0	-1	nt	0	nt	nt
COC(=O)c1cc(S(=O)(=O)NCC2CCN(C(=O)C(=O)c3cccs3)CC2)cs1	1	2	-1	nt	-1	nt	nt
CC(C)Oc1cccc(-c2csc(N3CCC(C(N)=O)CC3)n2)c1	nt	15*	0	nt	3	9	1
O=C1NC(c2ccc(Cl)cc2)=COc2ccccc21	1	-2	0	1	0	nt	nt
Cc1cccc(/C=C/c2nc3ccccc3c(=O)[nH]2)c1	3.7*	18*	0	0	4	21*	1
Cc1csc(Nc2ccc(C(=O)O)cc2)n1	0	0	-1	2	0	nt	nt
COC(=O)[C@]12C[C@H](CC(=O)NCCCN3CCCC3=O)C(=O)N(CCc3ccc(OC)c(OC)c3)C1=C[C@H](C(C)(C)C)O[C@@H]2C	2	3	-1	nt	1	nt	nt
CC(C)=CC(=O)Nc1ccc(Br)cc1	3	16*	-1	4	3	15*	1
CC(C)(C)c1ccc(C(=O)Nc2cccc([N+](=O)[O-])c2)cc1	3	14*	0	2	3	14*	0
CC(=O)c1cccc(NC(=O)c2ccc3ccccc3c2)c1	3	19*	1	2	4	17*	1

From PubChem
